Active and inactive are the calls of the source. Rule for the calls: active = hit-call score of the fitted dose curve at least 0.9, where 1 is the maximum; inactive = score below 0.9.
The molecules below were run on Signal transducer and activator of transcription 3 (Homo sapiens) (UniProt P40763) (assay: LTEA_HepaRG_STAT3: Life Technologies and Expression Analysis (LTEA) Assay for Signal transducer and activator of transcription (STAT3) using HepaRG (AID 2283529)). Settings: mRNA level, 48 h; actives raise or lower the signal.
Sequence of Signal transducer and activator of transcription 3 (Homo sapiens) (P40763 whole entry, looked up): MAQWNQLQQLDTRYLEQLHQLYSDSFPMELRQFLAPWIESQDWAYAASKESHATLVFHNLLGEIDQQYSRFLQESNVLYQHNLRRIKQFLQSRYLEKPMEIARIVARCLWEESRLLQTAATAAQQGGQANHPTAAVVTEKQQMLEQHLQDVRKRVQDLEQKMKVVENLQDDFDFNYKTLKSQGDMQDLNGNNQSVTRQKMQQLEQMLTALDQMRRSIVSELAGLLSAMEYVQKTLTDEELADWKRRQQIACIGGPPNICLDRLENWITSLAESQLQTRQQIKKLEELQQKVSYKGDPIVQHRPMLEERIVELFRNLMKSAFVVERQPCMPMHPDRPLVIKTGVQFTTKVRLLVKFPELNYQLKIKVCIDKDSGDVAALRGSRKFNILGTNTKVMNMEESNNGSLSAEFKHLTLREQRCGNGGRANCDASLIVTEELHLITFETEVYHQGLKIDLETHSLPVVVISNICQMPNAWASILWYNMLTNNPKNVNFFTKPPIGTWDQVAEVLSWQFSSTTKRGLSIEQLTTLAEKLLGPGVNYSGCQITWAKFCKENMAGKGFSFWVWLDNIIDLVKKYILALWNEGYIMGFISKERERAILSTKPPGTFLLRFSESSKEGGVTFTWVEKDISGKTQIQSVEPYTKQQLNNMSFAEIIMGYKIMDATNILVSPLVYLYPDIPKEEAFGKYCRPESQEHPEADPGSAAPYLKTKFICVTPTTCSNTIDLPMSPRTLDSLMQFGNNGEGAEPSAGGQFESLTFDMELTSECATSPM
In short: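 Read-out is STAT3 mRNA level by qRT-PCR, normalized to three housekeeping genes, in human HepaRG liver cells treated for 48 h. Concentrations ran from 100 uM downward in half-log steps; curves were fitted for gain or loss relative to 0.5% DMSO.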
In the case of `c1cc2ccc3cccc4ccc(c1)c2c34`, the outcome is reported as “inactive”. `CCSC(=O)N(CC)C1CCCCC1` was tested, and the outcome was “inactive”. For `CC(C)(c1ccccc1)c1ccc(O)cc1`, the outcome was “inactive”. For `CCOP(=S)(OCC)SCSC(C)(C)C`, the outcome was “inactive”. In the case of `CCOC(=O)C(O)(c1ccc(Cl)cc1)c1ccc(Cl)cc1`, the outcome is reported as “inactive”. In the case of `Nc1ccc(-c2ccc(N)cc2)cc1`, the outcome is reported as “inactive”. In the case of `COS(=O)(=O)OC`, the outcome is reported as “inactive”. `CCCCCCCCCC[N+](C)(C)CCCCCCCCCC` was tested, and the outcome was “inactive”. In the case of `O=C(O)C(F)(F)C(F)(F)C(F)(F)C(F)(F)C(F)(F)C(F)(F)C(F)(F)C(F)(F)C(F)(F)F`, the AC50 is reported as 79.3 µM (active). For `Cc1cccc(C)c1N`, the outcome was “inactive”. `CCCCCCCCCc1ccc(O)cc1` was tested, and the outcome was “inactive”. `O=NN(c1ccccc1)c1ccccc1` was tested, and the outcome was “inactive”. With `CCCCCCCCOC(=O)c1ccccc1C(=O)OCCCCCCCC` the outcome was “inactive”. In the case of `Oc1ccc(C(c2ccc(O)cc2)(C(F)(F)F)C(F)(F)F)cc1`, the outcome is reported as “inactive”. In the case of `O=C(O)C(F)(F)C(F)(F)C(F)(F)C(F)(F)C(F)(F)F`, the outcome is reported as “inactive”. In the case of `NS(=O)(=O)C(F)(F)C(F)(F)C(F)(F)C(F)(F)C(F)(F)C(F)(F)C(F)(F)C(F)(F)F`, the AC50 is reported as 15.2 µM (active). `O=S(=O)(O)C(F)(F)C(F)(F)C(F)(F)C(F)(F)F` was tested, and the outcome was “inactive”. `CC1=C2C[C@H]3[C@@H](CC=C4C[C@@H](O)CC[C@@]43C)[C@@H]2CC[C@]12O[C@@H]1C[C@H](C)CN[C@H]1[C@H]2C` was tested, and the outcome was “inactive”. With `CCC(C)(c1ccc(O)cc1)c1ccc(O)cc1` the outcome was “inactive”. For `CN(C)c1nc(=O)n(C2CCCCC2)c(=O)n1C`, the outcome was “inactive”. For `Cc1ccccc1O`, the outcome was “inactive”. For `C=CC(N)=O`, the outcome was “inactive”. With `Cc1cccc([N+](=O)[O-])c1` the outcome was “inactive”. With `Cc1ccc(O)c(C)c1` the outcome was “inactive”. `CN(C)CCO` was tested, and the outcome was “inactive”. In the case of `O=C(N[C@H]1CN2CCC1CC2)c1cc2ccoc2cn1`, the outcome is reported as “inactive”. `O=S(=O)(O)C(F)(F)C(F)(F)C(F)(F)C(F)(F)C(F)(F)C(F)(F)F` was tested, and the outcome was “inactive”. In the case of `Cc1cc(-c2ccc(N)c(C)c2)ccc1N`, the outcome is reported as “inactive”. In the case of `c1ccc(-c2ccccc2)cc1`, the outcome is reported as “inactive”. With `C1CC2OC2CC1C1CO1` (configuration not stated) the outcome was “inactive”. `Cc1ccccc1CO[C@@H]1C[C@@]2(C(C)C)CC[C@]1(C)O2` was tested, and the outcome was “inactive”. With `CCC(C)c1cc([N+](=O)[O-])cc([N+](=O)[O-])c1O` (configuration not stated) the AC50 was 0.631 µM (active).
